Data: PubChem BioAssay (NCATS)
Values joined by “and” are separate entries in the source; they are usually repeats but may differ in a detail not shown here. Equal values may be shown once. Records with an inconclusive call do not appear. Entries that show only a call come without a potency. Unmarked numbers belong to inactive results. Active and inactive are the calls of the source. Calls come from the whole dose curve; as a rule, active = well fitted inhibition curve with a large enough effect; inconclusive = small, poorly fitted or top-dose-only effect; inactive = flat fitted curve, though single readings scatter.

Legend:
ECU = test: qHTS profiling for inhibitors of Plasmodium falciparum proliferation (AID 504749); conditions: P. falciparum in erythrocytes, SYBR Green DNA, 72 h; series mostly up to 28.7 µM
Method in brief: (§1)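 Each compound contacts P. falciparum-infected red blood cells for 72 h at 37 C; lysis buffer (Tris, EDTA, saponin, Triton X, SYBR Green I) is added and fluorescence measured next morning; values normalized to controls.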

FAB9 = test: as above; conditions: P. falciparum in erythrocytes, SYBR Green DNA, 72 h; series mostly up to 28.7 µM
Method in brief: as §1

GB4 = test: as above; conditions: P. falciparum in erythrocytes, SYBR Green DNA, 72 h; series mostly up to 28.7 µM
Method in brief: as §1

HB3 = test: as above; conditions: P. falciparum in erythrocytes, SYBR Green DNA, 72 h; series mostly up to 28.7 µM
Method in brief: as §1

ICS = test: as above; conditions: P. falciparum in erythrocytes, SYBR Green DNA, 72 h; series mostly up to 28.7 µM
Method in brief: as §1

JCK = test: as above; conditions: P. falciparum in erythrocytes, SYBR Green DNA, 72 h; series mostly up to 28.7 µM
Method in brief: as §1

N140 = test: as above; conditions: P. falciparum in erythrocytes, SYBR Green DNA, 72 h; series mostly up to 28.7 µM
Method in brief: as §1

P93_24 = test: as above; conditions: P. falciparum in erythrocytes, SYBR Green DNA, 72 h; series mostly up to 28.7 µM
Method in brief: as §1

P94_40 = test: as above; conditions: P. falciparum in erythrocytes, SYBR Green DNA, 72 h; series mostly up to 28.7 µM
Method in brief: as §1

PAD = test: as above; conditions: P. falciparum in erythrocytes, SYBR Green DNA, 72 h; series mostly up to 28.7 µM
Method in brief: as §1

PC15 = test: as above; conditions: P. falciparum in erythrocytes, SYBR Green DNA, 72 h; series mostly up to 28.7 µM
Method in brief: as §1

PC26 = test: as above; conditions: P. falciparum in erythrocytes, SYBR Green DNA, 72 h; series mostly up to 28.7 µM
Method in brief: as §1

PC49 = test: as above; conditions: P. falciparum in erythrocytes, SYBR Green DNA, 72 h; series mostly up to 28.7 µM
Method in brief: as §1

SC27B = test: as above; conditions: P. falciparum in erythrocytes, SYBR Green DNA, 72 h; series mostly up to 28.7 µM
Method in brief: as §1

TAB109 = test: as above; conditions: P. falciparum in erythrocytes, SYBR Green DNA, 72 h; series mostly up to 28.7 µM
Method in brief: as §1

TAB165 = test: as above; conditions: P. falciparum in erythrocytes, SYBR Green DNA, 72 h; series mostly up to 28.7 µM
Method in brief: as §1

W2 = test: as above; conditions: P. falciparum in erythrocytes, SYBR Green DNA, 72 h; series mostly up to 28.7 µM
Method in brief: as §1

CRL-7250 = normal cell line; test: Cytotoxic Profiling of Annotated Libraries Using Quantitative High-Throughput Screening (AID 1296008); conditions: Five cell lines viability, CellTiter-Glo ATP luminescence, 48-72 h; max response: hits give low values
Method in brief: (§2)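 Cells exposed to compounds for 48 or 72 hr at 37 degrees Celsius. Viability read as ATP-coupled luminescence with CellTiter-Glo after 10 min at room temperature.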

HEK293 = test: as above; conditions: Five cell lines viability, CellTiter-Glo ATP luminescence, 48-72 h; max response: hits give low values
Method in brief: as §2

TAB113 = test: qHTS profiling for inhibitors of Plasmodium falciparum proliferation (AID 504749); conditions: P. falciparum in erythrocytes, SYBR Green DNA, 72 h; series mostly up to 28.7 µM
Method in brief: as §1
Note: nearly all actives have a fitted effect of over 60% in size.
Potency is the fitted concentration of half-maximal effect.

Q: How did the Potency (ECU) turn out when `CCN(CC)C(C)C(=O)c1ccccc1` (stereo not drawn) was run?
A: inactive

Q: And the Potency (FAB9)?
A: inactive

Q: And the Potency (GB4)?
A: inactive

Q: And the Potency (HB3)?
A: inactive

Q: What about the Potency (ICS) of the same compound?
A: inactive

Q: What about the Potency (JCK) of the same compound?
A: inactive

Q: What about the Potency (N140) of the same compound?
A: inactive

Q: What about the Potency (P93_24) of the same compound?
A: inactive

Q: What about the Potency (P94_40) of the same compound?
A: inactive

Q: What about the Potency (PAD) of the same compound?
A: inactive

Q: And the Potency (PC15)?
A: inactive

Q: And the Potency (PC26)?
A: inactive

Q: What about the Potency (PC49) of the same compound?
A: inactive

Q: And the Potency (SC27B)?
A: inactive

Q: And the Potency (TAB109)?
A: inactive

Q: And the Potency (TAB165)?
A: inactive

Q: What about the Potency (W2) of the same compound?
A: inactive

Q: And the max response (CRL-7250)?
A: -0.537%

Q: With `CC(CC(C#N)(c1ccccc1)c1ccccc1)N(C)C` (stereo not drawn) as the compound, how does the Potency (HEK293) read?
A: 24.3 µM (active)

Q: What does the source list for `Cc1ncc2n1-c1ccc(Cl)cc1C(c1ccccc1F)=NC2`?
A: Potency (ECU): inactive; Potency (FAB9): inactive; Potency (GB4): inactive; Potency (HB3): inactive; Potency (ICS): inactive; Potency (JCK): inactive; Potency (N140): inactive; Potency (P93_24): inactive; Potency (P94_40): inactive; Potency (PAD): inactive; Potency (PC15): inactive; Potency (PC26): inactive; Potency (PC49): inactive; Potency (SC27B): inactive; Potency (TAB109): inactive; Potency (TAB113): inactive; Potency (TAB165): inactive; Potency (W2): inactive; max response (HEK293): -4.93%

Q: How did the Potency (ECU) turn out when `Cc1c(Cl)c(=O)oc2cc(OP(=O)(OCCCl)OCCCl)ccc12` was run?
A: 10 µM (active)

Q: And the Potency (FAB9)?
A: inactive

Q: And the Potency (GB4)?
A: 12 µM (active)

Q: What about the Potency (HB3) of the same compound?
A: 11.2 µM (active)

Q: And the Potency (ICS)?
A: 11.2 µM (active)

Q: What about the Potency (N140) of the same compound?
A: 8.91 µM (active)

Q: What about the Potency (P93_24) of the same compound?
A: 11.2 µM (active)

Q: What about the Potency (P94_40) of the same compound?
A: 6.31 µM (active)

Q: And the Potency (PC15)?
A: inactive

Q: What about the Potency (PC49) of the same compound?
A: inactive

Q: And the Potency (SC27B)?
A: 7.94 µM (active)

Q: What about the Potency (TAB109) of the same compound?
A: 10 µM (active)

Q: What about the Potency (TAB113) of the same compound?
A: 10 µM (active)

Q: What about the Potency (TAB165) of the same compound?
A: 7.08 µM (active)

Q: And the Potency (W2)?
A: 6.75 µM (active)

Q: With `NC1(c2ccccc2)CCCCC1` as the compound, how does the Potency (HEK293) read?
A: 38.2 µM (active)

Q: How did the Potency (ECU) turn out when `CC(C)(C)OC(=O)c1ncn2c1[C@@H]1CCCN1C(=O)c1c(Br)cccc1-2` was run?
A: inactive

Q: And the Potency (FAB9)?
A: inactive

Q: And the Potency (GB4)?
A: inactive

Q: What about the Potency (HB3) of the same compound?
A: inactive

Q: What about the Potency (JCK) of the same compound?
A: inactive

Q: And the Potency (N140)?
A: inactive

Q: And the Potency (P93_24)?
A: inactive

Q: And the Potency (P94_40)?
A: inactive

Q: What about the Potency (PAD) of the same compound?
A: inactive

Q: And the Potency (PC15)?
A: inactive

Q: And the Potency (PC26)?
A: inactive

Q: And the Potency (PC49)?
A: inactive

Q: And the Potency (SC27B)?
A: inactive

Q: And the Potency (TAB109)?
A: inactive

Q: What about the Potency (TAB113) of the same compound?
A: inactive

Q: And the Potency (TAB165)?
A: inactive

Q: What about the outcome (CRL-7250) of the same compound?
A: inactive

Q: What does the source list for `COc1ccc(C(=O)N2CCCC2=O)cc1`?
A: Potency (ECU): inactive; Potency (FAB9): inactive; Potency (GB4): inactive; Potency (HB3): inactive; Potency (ICS): inactive; Potency (JCK): inactive; Potency (N140): inactive; Potency (P93_24): inactive; Potency (P94_40): inactive; Potency (PAD): inactive; Potency (PC15): inactive; Potency (PC26): inactive; Potency (PC49): inactive; Potency (SC27B): inactive; Potency (TAB109): inactive; Potency (TAB113): inactive; Potency (TAB165): inactive; Potency (W2): inactive; max response (CRL-7250): -4.75% and 1.19%

Q: Which Potency (ECU) does the source give for `CC(C)NCC(O)c1ccc(N)c(C#N)c1` (stereo not drawn) here?
A: inactive

Q: What about the Potency (FAB9) of the same compound?
A: inactive

Q: And the Potency (GB4)?
A: inactive

Q: What about the Potency (HB3) of the same compound?
A: inactive

Q: And the Potency (ICS)?
A: inactive

Q: And the Potency (JCK)?
A: inactive

Q: What about the Potency (N140) of the same compound?
A: inactive

Q: What about the Potency (P93_24) of the same compound?
A: inactive

Q: And the Potency (P94_40)?
A: inactive

Q: And the Potency (PAD)?
A: inactive

Q: And the Potency (PC15)?
A: inactive

Q: What about the Potency (PC49) of the same compound?
A: inactive

Q: What about the Potency (SC27B) of the same compound?
A: inactive

Q: And the Potency (TAB109)?
A: inactive

Q: What about the Potency (TAB113) of the same compound?
A: inactive

Q: What about the Potency (TAB165) of the same compound?
A: inactive

Q: And the Potency (W2)?
A: inactive

Q: And the max response (CRL-7250)?
A: 3.52%

Q: What does the source list for `Nc1ccc(N)cc1`?
A: Potency (GB4): 15.1 µM (active); Potency (HB3): inactive; Potency (JCK): inactive; Potency (PC49): inactive; Potency (W2): 3.79 µM (active); max response (CRL-7250): -4.93%

Q: For `COP(=O)(OC)C(O)C(Cl)(Cl)Cl` (stereo not drawn), which Potency (FAB9) is on record?
A: inactive

Q: What about the Potency (HB3) of the same compound?
A: inactive

Q: And the Potency (JCK)?
A: inactive

Q: And the Potency (N140)?
A: inactive

Q: What about the Potency (P93_24) of the same compound?
A: inactive

Q: And the Potency (P94_40)?
A: inactive

Q: What about the Potency (PAD) of the same compound?
A: inactive

Q: And the Potency (PC15)?
A: inactive

Q: What about the Potency (PC26) of the same compound?
A: inactive

Q: What about the Potency (PC49) of the same compound?
A: inactive

Q: What about the Potency (SC27B) of the same compound?
A: inactive

Q: And the Potency (TAB109)?
A: inactive

Q: And the Potency (TAB113)?
A: inactive

Q: What about the Potency (TAB165) of the same compound?
A: inactive

Q: And the Potency (W2)?
A: 4.26 µM (active)

Q: And the max response (CRL-7250)?
A: 3.85%

Q: How did the Potency (HEK293) turn out when `CC#C[C@]1(O)CC[C@H]2[C@@H]3C[C@H](C)C4=CC(=O)CC[C@]4(C)[C@H]3CC[C@@]21C` was run?
A: 23.7 µM (active)

Q: `C[C@H]1C(=O)O[C@@H]2CCN3CC=C(COC(=O)[C@](C)(O)[C@]1(C)O)[C@H]23` was tested. Which Potency (ECU) did it give?
A: inactive

Q: And the Potency (FAB9)?
A: inactive

Q: And the Potency (GB4)?
A: inactive

Q: What about the Potency (HB3) of the same compound?
A: inactive

Q: What about the Potency (ICS) of the same compound?
A: inactive

Q: And the Potency (JCK)?
A: inactive

Q: What about the Potency (N140) of the same compound?
A: inactive

Q: What about the Potency (P93_24) of the same compound?
A: inactive

Q: And the Potency (P94_40)?
A: inactive

Q: What about the Potency (PAD) of the same compound?
A: inactive

Q: What about the Potency (PC15) of the same compound?
A: inactive

Q: And the Potency (PC26)?
A: inactive

Q: What about the Potency (PC49) of the same compound?
A: inactive

Q: And the Potency (SC27B)?
A: inactive

Q: What about the Potency (TAB113) of the same compound?
A: inactive

Q: What about the Potency (TAB165) of the same compound?
A: inactive

Q: What about the Potency (W2) of the same compound?
A: inactive

Q: What about the max response (CRL-7250) of the same compound?
A: -23.7%

Q: With `C#C[C@]1(O)CC[C@H]2[C@@H]3CCC4=CC(=O)CCC4=C3C=C[C@@]21CC` as the compound, how does the Potency (ECU) read?
A: 11.2 µM (active)

Q: What about the Potency (HB3) of the same compound?
A: 10 µM (active)

Q: What about the Potency (ICS) of the same compound?
A: 8.91 µM (active)

Q: And the Potency (JCK)?
A: inactive

Q: And the Potency (PC15)?
A: 6.31 µM (active)

Q: What about the Potency (PC26) of the same compound?
A: 6.01 µM (active)

Q: What about the Potency (PC49) of the same compound?
A: 8.91 µM (active)

Q: And the Potency (TAB109)?
A: 12.6 µM (active)

Q: And the Potency (W2)?
A: 7.57 µM (active)
